# According to the supplement of paper PMC8728848:
# This is one part of a sample in which the strongest signals are shown more often than they occur.
# B1: AT5G24760(45) (Arabidopsis thaliana), Q8LEB2 (protein)
# chain: MSASSSSFEQPQVITCNAAVAWRAGEPLVMEEVEVSPPQPLEIRIKVVCTSLCRSDLSAWESQSLLPRIFGHEAAGIVESIGEGVTEFEKGDHVLAVFTGECGSCRHCISGKSNMCQVLGMERKGLMHSDQKTRFSIKGKPVYHYCAVSSFSEYTVVHSGCAVKVDPLAPLHKICLLSCGVAAGLGAAWNVADVQKGSSVVIFGLGTVGLSVAQGAKLRGAAQILGVDINPAKAEQAKTFGVTDFINSNDLSEPIPQVIKRMTGGGADFSFECVGDTGIATTALQSCSDGWGMTVTLGVPKAKPEVSAHYGLFLSGKSLKGTLFGGWKPKSDLPSLIDKYMNKEIMIDEFITHNLSFDEINKAFVLMREGKCLRCVLHMPK
# What was measured:
# Experiment in all cases: glycan array binding signal (z-score within array); higher = stronger binding
# Settings in all cases: glycan notation: IUPAC condensed, linker removed
# [1] = biological target: Fuc(a1-2)Gal(b1-3)GalNAc(b1-3)Gal(a1-4)Gal(b1-4)Glc
# In short: (§1)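 The binding signal is a Z-score computed within each array and averaged over linkers. Arrays of the same protein sequence at different concentrations or buffers were also averaged together. Data originate from 3228 arrays in the Consortium for Functional Glycomics database, kept only where the protein sequence was available.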
# [2] = biological target: Fuc(a1-2)Gal(b1-4)GlcNAc(b1-3)[Fuc(a1-3)[Gal(b1-4)]GlcNAc(b1-6)]Gal(b1-4)Glc
# In short: as §1
# [3] = biological target: Fuc(a1-2)Gal(b1-4)[Fuc(a1-3)]GlcNAc(b1-2)Man(a1-3)[Fuc(a1-2)Gal(b1-4)[Fuc(a1-3)]GlcNAc(b1-2)Man(a1-6)]Man(b1-4)GlcNAc(b1-4)[Fuc(a1-6)]GlcNAc
# In short: as §1
# [4] = biological target: Fuc(a1-2)Gal(b1-4)[Fuc(a1-3)]GlcNAc(b1-3)GalNAc
# In short: as §1
# Fuc(a1-2)[Gal(a1-3)]Gal = biological target: Fuc(a1-2)[Gal(a1-3)]Gal
# In short: as §1
# [5] = biological target: Fuc(a1-2)[Gal(a1-3)]Gal(b1-3)GlcNAc
# In short: as §1
# [6] = biological target: Fuc(a1-2)[Gal(a1-3)]Gal(b1-4)GlcNAc(b1-3)[Fuc(a1-2)[Gal(a1-3)]Gal(b1-4)GlcNAc(b1-6)]GalNAc
# In short: as §1
# [7] = biological target: Fuc(a1-2)[GalNAc(a1-3)]Gal(b1-3)GlcNAc(b1-3)GalNAc
# In short: as §1
# [8] = biological target: Fuc(a1-2)[GalNAc(a1-3)]Gal(b1-4)GlcNAc(b1-2)Man
# In short: as §1
# [9] = biological target: Fuc(a1-2)[GalNAc(a1-3)]Gal(b1-4)[Fuc(a1-3)]GlcNAc(b1-3)GalNAc
# In short: as §1
# [10] = biological target: Fuc(a1-3)[GalNAc(b1-4)]GlcNAc
# In short: as §1
# Fuc(a1-4)GlcNAc = biological target: Fuc(a1-4)GlcNAc
# In short: as §1
# Gal(a1-3)Gal = biological target: Gal(a1-3)Gal
# In short: as §1
# Gal(a1-3)Gal(b1-3)GlcNAc = biological target: Gal(a1-3)Gal(b1-3)GlcNAc
# In short: as §1
# [11] = biological target: Gal(a1-3)[Gal(a1-4)]Gal(b1-4)GlcNAc
# In short: as §1
# Gal(b1-3)GalNAc = biological target: Gal(b1-3)GalNAc
# In short: as §1
# [12] = biological target: Gal(b1-3)GlcNAc(b1-3)Gal(b1-4)GlcNAc
# In short: as §1
# [13] = biological target: Gal(b1-4)GlcNAc(b1-2)[Gal(b1-4)GlcNAc(b1-6)]Man(a1-6)[GlcNAc(b1-4)][Gal(b1-4)GlcNAc(b1-2)Man(a1-3)]Man(b1-4)GlcNAc(b1-4)GlcNAc
# In short: as §1
# [14] = biological target: Gal(b1-4)GlcNAc(b1-3)Gal(b1-4)GlcNAc(b1-3)Gal(b1-4)GlcNAc(b1-3)Gal(b1-4)GlcNAc(b1-2)[Gal(b1-4)GlcNAc(b1-3)Gal(b1-4)GlcNAc(b1-3)Gal(b1-4)GlcNAc(b1-3)Gal(b1-4)GlcNAc(b1-6)]Man(a1-6)[Gal(b1-4)GlcNAc(b1-3)Gal(b1-4)GlcNAc(b1-3)Gal(b1-4)GlcNAc(b1-3)Gal(b1-4)GlcNAc(b1-2)Man(a1-3)]Man(b1-4)GlcNAc(b1-4)[Fuc(a1-6)]GlcNAc
# In short: as §1
# [15] = biological target: Gal(b1-4)GlcNAc(b1-3)Gal(b1-4)GlcNAc(b1-3)Gal(b1-4)GlcNAc(b1-3)Gal(b1-4)GlcNAc(b1-3)Gal(b1-4)GlcNAc(b1-3)Gal(b1-4)GlcNAc(b1-2)Man(a1-3)[Gal(b1-4)GlcNAc(b1-3)Gal(b1-4)GlcNAc(b1-3)Gal(b1-4)GlcNAc(b1-3)Gal(b1-4)GlcNAc(b1-3)Gal(b1-4)GlcNAc(b1-3)Gal(b1-4)GlcNAc(b1-2)Man(a1-6)]Man(b1-4)GlcNAc(b1-4)GlcNAc
# In short: as §1
# [16] = biological target: Gal(b1-4)GlcNAc(b1-6)GalNAc
# In short: as §1
# [17] = biological target: Gal(b1-4)GlcNAc(b1-6)[Gal(b1-3)]GalNAc
# In short: as §1
# [18] = biological target: Gal3S(b1-3)[Fuc(a1-4)]GlcNAc
# In short: as §1
# [19] = biological target: Gal3S(b1-4)[Fuc(a1-3)]Glc6S
# In short: as §1
# [20] = biological target: GalNAc(b1-3)Gal(a1-4)Gal(b1-4)GlcNAc(b1-3)Gal(b1-4)Glc
# In short: as §1
# [21] = biological target: GalNAc(b1-3)Gal(a1-6)Gal(b1-4)Glc
# In short: as §1
# GalNAc(b1-3)GlcNAc = biological target: GalNAc(b1-3)GlcNAc
# In short: as §1
# GalNAc(b1-4)GlcNAc = biological target: GalNAc(b1-4)GlcNAc
# In short: as §1
# [22] = biological target: GlcNAc(b1-2)Gal(b1-3)GalNAc
# In short: as §1
# [23] = biological target: GlcNAc(b1-2)[GlcNAc(b1-4)]Man(a1-3)[GlcNAc(b1-2)Man(a1-6)]Man(b1-4)GlcNAc(b1-4)GlcNAc
# In short: as §1
# [24] = biological target: GlcNAc(b1-2)[GlcNAc(b1-4)]Man(a1-3)[GlcNAc(b1-4)][GlcNAc(b1-2)Man(a1-6)]Man(b1-4)GlcNAc(b1-4)GlcNAc
# In short: as §1
# [25] = biological target: GlcNAc(b1-3)Gal(b1-4)GlcNAc(b1-3)Gal(b1-4)GlcNAc(b1-2)Man(a1-3)[GlcNAc(b1-3)Gal(b1-4)GlcNAc(b1-3)Gal(b1-4)GlcNAc(b1-2)Man(a1-6)]Man(b1-4)GlcNAc(b1-4)GlcNAc
# In short: as §1
# [26] = biological target: GlcNAc(b1-4)Gal(b1-4)GlcNAc
# In short: as §1
# [27] = biological target: Man(a1-3)[Man(a1-6)]Man(b1-4)GlcNAc(b1-4)[Fuc(a1-6)]GlcNAc
# In short: as §1
# [28] = biological target: Neu5Ac(a2-3)Gal(b1-3)GlcNAc(b1-3)GalNAc
# In short: as §1
# [29] = biological target: Neu5Ac(a2-3)Gal(b1-4)GlcNAc(b1-2)[Neu5Ac(a2-3)Gal(b1-4)GlcNAc(b1-6)]Man(a1-6)[Neu5Ac(a2-3)Gal(b1-4)GlcNAc(b1-2)Man(a1-3)]Man(b1-4)GlcNAc(b1-4)GlcNAc
# In short: as §1
# [30] = biological target: Neu5Ac(a2-3)Gal(b1-4)GlcNAc(b1-3)Gal
# In short: as §1
# [31] = biological target: Neu5Ac(a2-3)Gal(b1-4)GlcNAc(b1-3)[Neu5Ac(a2-3)Gal(b1-4)GlcNAc(b1-6)]GalNAc
# In short: as §1
# [32] = biological target: Neu5Ac(a2-3)Gal(b1-4)[Fuc(a1-3)]GlcNAc(b1-3)GalNAc
# In short: as §1
# [33] = biological target: Neu5Ac(a2-3)Gal(b1-4)[Fuc(a1-3)]GlcNAc(b1-6)[Neu5Ac(a2-3)Gal(b1-3)]GalNAc
# In short: as §1
# [34] = biological target: Neu5Ac(a2-6)Gal(b1-4)GlcNAc(b1-3)Gal(b1-4)GlcNAc
# In short: as §1
# [35] = biological target: Neu5Ac(a2-6)Gal(b1-4)GlcNAc(b1-3)Gal(b1-4)GlcNAc(b1-3)[Neu5Ac(a2-6)Gal(b1-4)GlcNAc(b1-3)Gal(b1-4)GlcNAc(b1-6)]GalNAc
# In short: as §1
# [36] = biological target: Neu5Ac(a2-8)Neu5Ac(a2-3)[GalNAc(b1-4)]Gal(b1-4)Glc
# In short: as §1
# [37] = biological target: Neu5Ac(a2-8)Neu5Ac(a2-8)Neu5Ac(a2-3)[Gal(b1-3)GalNAc(b1-4)]Gal(b1-4)Glc
# In short: as §1
# [38] = biological target: Neu5Gc(a2-3)Gal(b1-4)[Fuc(a1-3)]GlcNAc
# In short: as §1
binder,measurement,setting,value
B1,glycan array binding signal (z-score),[1],-0.051
same,glycan array binding signal (z-score),[2],0.166
same,glycan array binding signal (z-score),[3],0.395
same,glycan array binding signal (z-score),[4],4.6
same,glycan array binding signal (z-score),Fuc(a1-2)[Gal(a1-3)]Gal,0.984
same,glycan array binding signal (z-score),[5],-0.224
same,glycan array binding signal (z-score),[6],0.627
same,glycan array binding signal (z-score),[7],3.83
same,glycan array binding signal (z-score),[8],-0.179
same,glycan array binding signal (z-score),[9],6.82
same,glycan array binding signal (z-score),[10],1.18
same,glycan array binding signal (z-score),Fuc(a1-4)GlcNAc,1.12
same,glycan array binding signal (z-score),Gal(a1-3)Gal,0.612
same,glycan array binding signal (z-score),Gal(a1-3)Gal(b1-3)GlcNAc,7.36
same,glycan array binding signal (z-score),[11],6.01
same,glycan array binding signal (z-score),Gal(b1-3)GalNAc,0.106
same,glycan array binding signal (z-score),[12],-0.138
same,glycan array binding signal (z-score),[13],-1.03
same,glycan array binding signal (z-score),[14],-0.779
same,glycan array binding signal (z-score),[15],-0.887
same,glycan array binding signal (z-score),[16],1.23
same,glycan array binding signal (z-score),[17],-0.485
same,glycan array binding signal (z-score),[18],0.437
same,glycan array binding signal (z-score),[19],2.68
same,glycan array binding signal (z-score),[20],-0.632
same,glycan array binding signal (z-score),[21],-0.337
same,glycan array binding signal (z-score),GalNAc(b1-3)GlcNAc,0.645
same,glycan array binding signal (z-score),GalNAc(b1-4)GlcNAc,3.23
same,glycan array binding signal (z-score),[22],2.61
same,glycan array binding signal (z-score),[23],1.01
same,glycan array binding signal (z-score),[24],-0.932
same,glycan array binding signal (z-score),[25],1.14
same,glycan array binding signal (z-score),[26],2.53
same,glycan array binding signal (z-score),[27],-0.202
same,glycan array binding signal (z-score),[28],-0.553
same,glycan array binding signal (z-score),[29],-0.601
same,glycan array binding signal (z-score),[30],-0.951
same,glycan array binding signal (z-score),[31],-1.2
same,glycan array binding signal (z-score),[32],3.17
same,glycan array binding signal (z-score),[33],2.76
same,glycan array binding signal (z-score),[34],-0.877
same,glycan array binding signal (z-score),[35],-0.602
same,glycan array binding signal (z-score),[36],-0.388
same,glycan array binding signal (z-score),[37],0.125
same,glycan array binding signal (z-score),[38],-0.203
